Holding throughout (experiment): universal protein binding microarray (PBM); transcription factors of Arabidopsis thaliana; high values mean tight binding
Experiment [1] deals with T1, GST-ANAC092(1-176) (Arabidopsis thaliana, UniProt Q9FKA0 1-176).
T1 sequence: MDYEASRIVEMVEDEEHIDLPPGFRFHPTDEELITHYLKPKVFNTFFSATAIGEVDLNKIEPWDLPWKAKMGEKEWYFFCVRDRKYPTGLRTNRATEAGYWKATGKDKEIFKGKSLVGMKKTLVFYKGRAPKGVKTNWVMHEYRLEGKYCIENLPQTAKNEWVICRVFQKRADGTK
The following applies: protein: recombinant; tags: GST; chain copies: 2; dsDNA, one strand shown. The gist of the method:
(§1)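 Binding is expressed as the normalised enrichment score (E-score). Proteins carrying a GST tag, whether NAC-domain, full-length or DNA-binding-domain forms, were induced in cells, and zinc acetate was added for zinc-finger proteins. After purification on glutathione–Sepharose 4B and quantification by A280 or anti-GST western blot, each was applied in duplicate at 200 to 500 nM final to custom all-10-mer Agilent 4 × 180K arrays made double-stranded by primer extension. Gapped and ungapped 8-mers were scored.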

Experiment [2] deals with T2, GST-ANAC019 NAC domain (Arabidopsis thaliana, UniProt Q9C932 14-162).
T2 sequence: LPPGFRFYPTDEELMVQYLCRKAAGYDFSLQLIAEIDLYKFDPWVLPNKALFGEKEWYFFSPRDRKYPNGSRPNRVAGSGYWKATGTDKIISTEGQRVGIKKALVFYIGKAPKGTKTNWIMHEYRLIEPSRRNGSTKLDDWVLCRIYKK
The following applies: protein: recombinant; tags: GST; chain copies: 2; dsDNA, one strand shown. Put shortly: as §1

In experiment [3] the target is T3, GST-ANAC055(1-171) (Arabidopsis thaliana, UniProt Q9LDY8 1-171).
T3 sequence: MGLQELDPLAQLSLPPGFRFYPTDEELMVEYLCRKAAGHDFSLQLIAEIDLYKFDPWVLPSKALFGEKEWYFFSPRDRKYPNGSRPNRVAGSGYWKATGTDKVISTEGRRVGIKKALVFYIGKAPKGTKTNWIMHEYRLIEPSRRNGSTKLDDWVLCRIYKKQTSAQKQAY
To be noted: protein: recombinant; tags: GST; chain copies: 2; dsDNA, one strand shown. The gist of the method:
as §1

Experiment [4] has as its target T4, GST-ATAF1 NAC domain (Arabidopsis thaliana, UniProt Q39013 7-158).
T4 sequence: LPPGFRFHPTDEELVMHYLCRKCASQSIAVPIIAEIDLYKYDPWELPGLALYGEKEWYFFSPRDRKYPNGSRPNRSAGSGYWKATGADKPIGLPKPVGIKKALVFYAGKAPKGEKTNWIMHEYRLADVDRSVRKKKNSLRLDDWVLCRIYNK
To be noted: protein: recombinant; tags: GST; chain copies: 2; dsDNA, one strand shown. Put shortly: as §1

For experiment [5], the target named is T5, GST-ANAC092(1-285) full length (Arabidopsis thaliana, UniProt Q9FKA0 1-285).
T5 sequence: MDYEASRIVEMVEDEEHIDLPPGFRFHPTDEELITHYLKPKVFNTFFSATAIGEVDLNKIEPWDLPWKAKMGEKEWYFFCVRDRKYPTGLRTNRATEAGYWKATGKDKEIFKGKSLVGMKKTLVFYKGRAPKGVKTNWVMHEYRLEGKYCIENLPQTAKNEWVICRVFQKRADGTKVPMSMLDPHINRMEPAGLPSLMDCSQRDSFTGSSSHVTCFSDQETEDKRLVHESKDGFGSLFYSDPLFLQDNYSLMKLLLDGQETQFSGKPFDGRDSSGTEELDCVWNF
To be noted: protein: recombinant; tags: GST; chain copies: 2; dsDNA, one strand shown. The gist of the method:
as §1

For experiment [6], the target named is T6, GST-NAP(1-166) (Arabidopsis thaliana, UniProt O49255 1-166).
T6 sequence: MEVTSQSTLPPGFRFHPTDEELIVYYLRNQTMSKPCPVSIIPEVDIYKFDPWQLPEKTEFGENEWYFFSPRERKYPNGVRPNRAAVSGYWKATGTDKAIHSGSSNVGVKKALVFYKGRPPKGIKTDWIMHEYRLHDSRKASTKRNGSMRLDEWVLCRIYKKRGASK
The following applies: protein: recombinant; tags: GST; chain copies: 2; dsDNA, one strand shown. The gist of the method:
as §1

Experiment [7] addresses T7, GST-NST2(1-184) (Arabidopsis thaliana, UniProt Q9M274 1-184).
T7 sequence: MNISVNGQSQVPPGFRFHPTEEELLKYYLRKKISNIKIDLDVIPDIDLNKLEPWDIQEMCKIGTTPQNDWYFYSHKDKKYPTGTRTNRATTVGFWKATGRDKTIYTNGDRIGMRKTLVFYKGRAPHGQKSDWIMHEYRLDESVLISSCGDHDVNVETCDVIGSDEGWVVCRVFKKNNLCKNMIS
The following applies: protein: recombinant; tags: GST; chain copies: 2; dsDNA, one strand shown. Put shortly: as §1

The target in experiment [8] is T8, GST-NTL8 NAC domain (Arabidopsis thaliana, UniProt Q9XIN7 14-156).
T8 sequence: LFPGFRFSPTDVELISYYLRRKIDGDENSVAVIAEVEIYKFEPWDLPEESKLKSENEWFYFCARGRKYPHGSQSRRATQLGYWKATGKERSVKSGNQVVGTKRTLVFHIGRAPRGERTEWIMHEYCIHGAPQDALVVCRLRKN
To be noted: protein: recombinant; tags: GST; chain copies: 2; dsDNA, one strand shown. Put shortly: as §1

The target of experiment [9] is T9, GST-SND1(1-203) (Arabidopsis thaliana, UniProt Q9LPI7 1-203).
T9 sequence: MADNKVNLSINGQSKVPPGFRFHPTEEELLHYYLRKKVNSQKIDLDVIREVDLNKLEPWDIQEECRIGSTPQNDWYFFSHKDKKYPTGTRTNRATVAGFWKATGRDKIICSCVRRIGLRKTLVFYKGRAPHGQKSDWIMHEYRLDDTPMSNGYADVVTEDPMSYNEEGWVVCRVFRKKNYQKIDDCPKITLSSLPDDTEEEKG
The following applies: protein: recombinant; tags: GST; chain copies: 2; dsDNA, one strand shown. The gist of the method:
as §1

The target in experiment [10] is T10, GST-VND3 NAC domain (Arabidopsis thaliana, UniProt Q9FH59 12-162).
T10 sequence: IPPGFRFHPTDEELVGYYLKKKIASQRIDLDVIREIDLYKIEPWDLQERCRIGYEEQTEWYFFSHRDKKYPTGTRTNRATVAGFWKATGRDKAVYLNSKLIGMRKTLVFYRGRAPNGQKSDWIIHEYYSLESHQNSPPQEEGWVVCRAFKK
The following applies: protein: recombinant; tags: GST; chain copies: 2; dsDNA, one strand shown. The gist of the method: as §1

For experiment [11], the target named is T11, GST-VND7 NAC domain (Arabidopsis thaliana, UniProt Q9C8W9 9-158).
T11 sequence: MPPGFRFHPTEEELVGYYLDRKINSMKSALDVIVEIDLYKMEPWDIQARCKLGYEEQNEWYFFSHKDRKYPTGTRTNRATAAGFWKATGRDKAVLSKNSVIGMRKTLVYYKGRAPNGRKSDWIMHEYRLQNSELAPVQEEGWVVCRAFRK
To be noted: protein: recombinant; tags: GST; chain copies: 2; dsDNA, one strand shown. The gist of the method:
as §1

In experiment [12] the target is GST-WRKY1(266-371) (Arabidopsis thaliana, UniProt Q9SI37 266-371). To be noted: protein: recombinant; tags: GST; dsDNA, one strand shown. The gist of the method: as §1
GST-WRKY1(266-371), sequence (Q9SI37 266-371): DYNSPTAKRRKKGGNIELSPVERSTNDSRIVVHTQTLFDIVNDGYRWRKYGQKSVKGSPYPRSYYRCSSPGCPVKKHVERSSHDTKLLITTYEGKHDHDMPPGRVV
Experiment [13] concerns the target GST-NTL6(1-168) (Arabidopsis thaliana, UniProt Q9SCK6 1-168). The following applies: protein: recombinant; tags: GST; chain copies: 2; dsDNA, one strand shown. Put shortly:
as §1

GST-NTL6(1-168), sequence (Q9SCK6 1-168): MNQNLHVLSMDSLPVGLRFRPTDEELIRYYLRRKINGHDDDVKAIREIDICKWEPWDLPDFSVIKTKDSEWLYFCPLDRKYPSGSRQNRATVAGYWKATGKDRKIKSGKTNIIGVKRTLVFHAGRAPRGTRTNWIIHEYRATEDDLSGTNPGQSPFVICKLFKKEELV

Turning to AGACACGC, the binding signal in experiment [1] was 0.364 E-score; in experiment [2], 0.0909 E-score; in experiment [3] it was 0.0867 E-score; in experiment [4], 0.165 E-score; in experiment [5] it was 0.42 E-score; in experiment [6], 0.0846 E-score. Moreover, the binding signal in [7] is 0.107 E-score; in experiment [8] it was 0.0629 E-score; in experiment [9], 0.215 E-score; in [10], 0.0792 E-score; in experiment [11], 0.165 E-score; in [12], 0.084 E-score.
As to ACGCAAGG, the binding signal in experiment [1] was found to be 0.399 E-score; in experiment [2], 0.084 E-score; in [3], 0.106 E-score; in [4] it was 0.106 E-score; in [5], 0.448 E-score; in [6], 0.2 E-score. Moreover, the binding signal was 0.226 E-score in [7]; 0.152 E-score in experiment [8]; 0.39 E-score in [9]; 0.122 E-score in [10]; 0.128 E-score in experiment [11]; 0.201 E-score in experiment [12].
Regarding ACGCAATA, the binding signal in experiment [1] stood at 0.444 E-score; in [2], 0.233 E-score; in [3], 0.212 E-score; in experiment [4] it was 0.166 E-score; in experiment [5], 0.447 E-score; in experiment [6], 0.301 E-score. For the same sequence, the binding signal in [7] came to 0.288 E-score; in experiment [8], 0.0551 E-score; in experiment [9], 0.419 E-score; in experiment [10], 0.312 E-score; in experiment [11], 0.288 E-score; in experiment [12], 0.0639 E-score.
For the sequence GACTTTTA, the binding signal is 0.0971 E-score in [2]; 0.051 E-score in experiment [3]; 0.17 E-score in experiment [4]; 0.141 E-score in [5]; 0.0841 E-score in experiment [9]; 0.0985 E-score in experiment [10]. For the same sequence, the binding signal in experiment [11] turned out to be 0.149 E-score; in experiment [12], 0.414 E-score.
Consider TAGAGTAA, for which the binding signal in [1] amounted to 0.177 E-score; in experiment [3], 0.0921 E-score; in experiment [4] it was 0.0567 E-score; in experiment [5], 0.263 E-score; in experiment [7], 0.216 E-score; in experiment [8], 0.065 E-score. For the same sequence, the binding signal in [9] turned out to be 0.401 E-score; in [10], 0.117 E-score; in experiment [11], 0.128 E-score; in experiment [12] it was 0.0876 E-score.
As to AACACGCT, the binding signal came out at 0.416 E-score in [1]; 0.134 E-score in experiment [13]; 0.185 E-score in [2]; 0.236 E-score in experiment [3]; 0.174 E-score in experiment [4]; 0.431 E-score in [5]. Moreover, the binding signal in experiment [6] was 0.2 E-score; in experiment [7], 0.3 E-score; in experiment [9], 0.227 E-score; in [10] it was 0.0943 E-score; in experiment [11], 0.142 E-score.
As for ACGTCTCC, the binding signal in experiment [1] is 0.21 E-score; in [2], 0.411 E-score; in experiment [3], 0.353 E-score; in [4], 0.368 E-score; in experiment [5], 0.33 E-score; in experiment [6] it was 0.273 E-score. Moreover, the binding signal in [7] was 0.167 E-score; in experiment [8] it was 0.052 E-score; in [9], 0.182 E-score; in experiment [10], 0.34 E-score; in [11], 0.322 E-score; in experiment [12] it was 0.0802 E-score.
